Screens deposited in PubChem BioAssay by National Center for Advancing Translational Sciences (NCATS).
The sample as a whole holds a higher share of hits than the screen did.
Shiga toxin inh – inhibitors of Shiga toxin in Vero cells. 290,000 compounds, 9.2% hits. Vero cells, Shiga toxin protein synthesis inhibition reporter. inhibition, % at 38.7 µM; in the data active means inhibition mostly above about 28%, no sharp cut-off; inactive means mostly below about 43%; further: 0% is about no effect
CHX counter – affects cycloheximide protein synthesis inhibition readout, counter-screen | cell reporter, cycloheximide protein synthesis inhibition counterscreen | max response, % | 300,000 compounds, 12% hits | AID 2314; in the data active means max response mostly above about 13%, no sharp cut-off; inactive means mostly below about 14%; further: read at 38.3 µM for the half of the compounds with a filed dose; 0% is about no effect
Giardia FBPA inh – blocks Giardia fructose-bisphosphate aldolase activity | A8B2U2 | purified Giardia FBPA | Potency, µM (doses to about 59.6 µM), for inactives: at the highest dose activity, negative = inhibition, usual class: inhibitors | 290,000 compounds, 0.71% hits | AID 2451; further: potency means the concentration at half of the fitted maximal effect; on the % scale 0 is the no-effect control and ±100 the full control effect; nearly all actives have a fitted effect of over 55% in size
Target sequence (A8B2U2 whole entry, looked up): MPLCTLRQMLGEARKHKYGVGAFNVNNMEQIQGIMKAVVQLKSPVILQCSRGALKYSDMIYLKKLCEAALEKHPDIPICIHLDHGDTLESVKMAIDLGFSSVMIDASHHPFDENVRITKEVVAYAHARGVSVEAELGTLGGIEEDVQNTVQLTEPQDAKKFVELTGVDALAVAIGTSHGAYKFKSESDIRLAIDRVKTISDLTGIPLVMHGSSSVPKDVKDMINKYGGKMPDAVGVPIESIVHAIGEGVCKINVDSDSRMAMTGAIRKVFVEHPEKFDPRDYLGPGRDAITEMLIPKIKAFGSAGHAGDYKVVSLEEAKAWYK
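40 nM FBPA preincubated 10 min at RT with compound (up to 57.5 uM final), then substrate plus GAPDH/TPI/NAD/arsenate coupling and diaphorase/resazurin added. Fluorescence read after 20 min at RT, 525/598 nm.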
RE007 growth inh – less growth of the S. pombe RE007 Vpr strain. 360,000 compounds, 0.21% hits. S. pombe RE007 Vpr strain, BacTiter-Glo ATP luminescence, 24 h. Potency, µM (top dose mostly 92.2 µM), for inactives: at the highest dose activity change, negative = less growth, usual class: inhibitors; active means well fitted falling curve with a large enough effect; inconclusive means small, poorly fitted or top-dose-only effect; inactive means no such curve, though single readings can be large or run the other way; further: potency means the concentration at half of the fitted maximal effect; on the % scale 0 is the no-effect control and ±100 the full control effect; nearly all actives have a fitted effect of over 50% in size
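Fission yeast RE007 carrying one integrated HIV-1 vpr copy, seeded at OD 0.01 in PMG+AL medium with 23 nL pinned compound. Grown 24 h at 30 degrees; viability read by BacTiter-Glo luminescence after 5 min.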
LmPK inh – inhibitors of Leishmania mexicana pyruvate kinase; Potency, µM (highest dose often 57.5 µM), for the others: top-dose activity change, negative = inhibition, most hits filed as inhibitors; AID 1721; 290,000 compounds, 0.37% hits; Q27686; purified LmPK, Kinase-Glo ATP luminescence, 1 h; further: potency means the concentration at half of the fitted maximal effect; on the % scale 0 is the no-effect control and ±100 the full control effect
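In 50 mM imidazole pH 7.2 with 7 mM MgCl2, LmPK (0.1 nM) turned over PEP (0.5 mM) and ADP (0.1 mM) for 1 h at room temperature. Luciferase read-out of ATP.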
TbPYK inhibitor – inhibitors of Trypanosoma brucei pyruvate kinase | TbPYK enzyme, Kinase-Glo Plus ATP luminescence, 45 min | Potency, µM (doses to about 76.8 µM), for inactives: at the top dose activity, negative = inhibition, actives largely listed as inhibitors | 410,000 compounds, 0.12% hits | AID 624173; further: potency means the concentration at half of the fitted maximal effect; on the % scale 0 is the no-effect control and ±100 the full control effect; nearly all actives have a fitted effect of over 50% in size
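T. brucei PYK with substrate was exposed to pin-transferred compounds across a concentration series, then started with 130 uM ADP (final). After 45 min at room temperature, Kinase-Glo Plus luminescence was read, normalized and curve-fitted.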
The depositor's hits bear a star; ? = inconclusive; · = no result given; [ ] = dose if it differs, or a comment. Unless noted, the call rests on the fitted dose curve; in most records, active means well fitted curve in the direction sought with a large enough effect; inconclusive means small, poorly fitted or top-dose-only effect, or another doubt; inactive means no such curve, though single readings can be large; an effect the other way counts as inactive or inconclusive.

SMILES | Shiga toxin inh | CHX counter | Giardia FBPA inh | RE007 growth inh | LmPK inh | TbPYK inhibitor
COC(=O)c1sc(NC(=O)C(C)C)c(C(=O)OC)c1C | 16 | 40* | 20% | 7% | -1% | 3%
Cc1ncc(CO)c(/C=N/NC(=O)c2ccoc2C)c1O | · | · | · | -1% | · | -2%
COc1cccc(NC(=O)NNC(=O)CCc2ccc(O)c(O)c2)c1 | -2 | 1 | -11% | 1% | -19% | -5%
CC(=O)Nc1ccc(-c2csc(-c3cccnc3)n2)cc1 | 111* | 72* | 8% | -5% | -4% | -6%
CCc1ccc(OCc2nc(-c3ccc(OC)cc3)no2)c(Br)c1 | · | · | · | · | · | 0%
Cc1c(C)c2ccc(OC(C)C(=O)NCCCN3CCOCC3)c(C)c2oc1=O (configuration not stated) | 2 | -2 | 9% | 7% | -2% | -2%
CC(C)NC(=S)N/N=C/c1c[nH]c2ccccc12 | 29* | 18* | 3% | -9% | 1% | -2%
COc1cc(NC(=O)c2ccccc2)cc(OC)c1 | 48 | 30* | 0% | -16% | -20% | -1%
Cn1ccs/c1=N\C(=O)Nc1cccc(C(F)(F)F)c1 | 69* | 28* | 2% | -6% | 1% | 0%
COc1ccc(C2CC(c3ccc4ccccc4c3)=NN2C(=O)CSc2ncccn2)cc1 (configuration not stated) | 43* | 15* | -2% | 15% | 1% | -8%
COc1ncccc1-c1nnn(-c2ccc(Cl)nc2)n1 | 42 | 20* | -3% | -4% | -3% | -6%
CCc1ccc2oc(-c3cc(N)cc(C)c3O)nc2c1 | 80* | 36* | -16% | -13% | -9% | -9%
O=C(CCc1nc2ccccc2[nH]1)NCc1ccc2c(c1)OCO2 | -2 | -1 | -8% | -5% | -2% | -2%
Cc1ccc(CNS(=O)(=O)c2c(C(=O)N3CCC(C)CC3)c(C)n(C)c2C)cc1 | · | · | · | · | · | 5%
CCCCCCCCN1C(=O)[C@H](CC(=O)NCCCOCCCC)C[C@@]2(C(=O)OCC)CCCC=C12 | · | · | · | 8% | · | 7%
CC1CN(C(=O)Nc2ccc3snnc3c2)c2ccccc21 (configuration not stated) | 36* | 27* | -24% | -2% | 6% | -9%
Fc1ccc(CCNCc2ccccc2Cl)cc1 | 24 | 22* | -9% | -6% | 3% | -1%
CCCCOP(=O)(OCCCC)C1(C)CC(=O)CC(C)(C)C1 (configuration not stated) | · | · | · | 1% | · | -2%
Cc1c(NS(C)(=O)=O)cccc1-c1nc2cccnc2s1 | 154* | 32* | 2% | -4% | -1% | 0%
CC1(C(=O)NS(=O)(=O)C2CC2)CCCN(C(=O)/C=C/c2ccccc2)C1 (configuration not stated) | · | · | · | -7% | · | 5%
CCCCSc1nc(NCc2ccco2)c2c3c(sc2n1)COC(C)(C)C3 | 70* | 44* | -7% | 7% | 3% | -8%
COC(=O)c1sccc1NC(=O)Nc1ccc(C)cc1 | 87* | 45* | · | ? | -22% | -27%
O=C(c1cccc(F)c1)N1CCc2ccccc21 | -9 | 5 | -1% | 8% | 1% | -3%
CCOC(=O)c1ccc(-n2cnc(-c3ccc([N+](=O)[O-])cc3)c2)cc1 | · | · | · | -4% | · | -2%
Cc1cccc(CCNc2nc3ccc(C)cc3n3cnnc23)c1 | 74* | 30* | 7% | 0% | 1% | 5%
SMILES | Shiga toxin inh | CHX counter | Giardia FBPA inh | RE007 growth inh | LmPK inh | TbPYK inhibitor
O=C(Nc1cccc(C(F)(F)F)c1)c1cc(-c2cccs2)on1 | 12 | 23* | -1% | -10% | 2% | -6%
Cc1ccc2oc(-c3ccc(NC(=O)c4ccncc4)cc3O)nc2c1 | 44* | 29* | 2% | 20% | 7% | 5%
Cc1cc(C(F)F)n2nc(C(=O)Nc3c(C)cccc3C)nc2n1 | · | · | · | · | · | 3%
CCn1c([N+](=O)[O-])nc2c1c(=O)[nH]c(=O)n2C | 18 | 11 | 13µM* | 3% | -9% | 2%
Cc1ccoc1C(=O)Nc1ccc2ccccc2c1 | 63 | 41* | -8% | ? | -30% | -18%
O=C(/C=C/c1ccco1)Nc1ccc(CN2CCOCC2)cc1 | 46* | 41* | 5% | 0% | 1% | 3%
CCCCOc1ccc(CN2CCC(O)CC2)cc1 | 91* | 37* | ? | -13% | 0% | 6%
COc1ccc(/C=C/C(=O)c2ccc(O)cc2)cc1CN1CCOCC1 | -9 | 4 | 2% | -3% | -2% | 7%
Cc1cccc2cc3c(nc12)SC(=NCC1CCCO1)N(Cc1ccco1)C3 (configuration not stated) | 41 | 20* | 0% | -2% | -1% | ?
O=C(N/N=C/c1ccccc1F)c1cccc2ccccc12 | 40* | 21 | 1% | -11% | -3% | 2%
O=C(/C=C/c1ccccc1)NC(=S)Nc1cccnc1 | -2 | 12 | -2% | 1% | 2% | -6%
Cc1ccc(C)c(CN2C(=O)c3ccccc3S(=O)(=O)c3ccc(C(=O)N4CCN(c5ccccn5)CC4)cc32)c1 | · | · | · | · | · | -5%
Cc1ccsc1-c1n[nH]c(=S)n1CC(C)C | -9 | -2 | -11% | 13% | 14µM* | ?
Cc1[nH]c2ccccc2c1/C=N/NC(=S)NC(C)C | -11 | 12 | -19% | 8% | 0% | -3%
O=C(CSc1nc2ccccc2[nH]1)Nc1ccc2c(c1)OCCO2 | 39 | 41* | -4% | 4% | 0% | -1%
Cc1nonc1NC(=O)CSc1nc2c(C)cccc2cc1C#N | 68* | 41* | -5% | -7% | 2% | 5%
Cc1ccc(CNC(=O)CSCc2ccccc2C)cc1 | · | · | · | · | · | 4%[15.4 µM]
COc1cc(NC(=O)c2ccc3oc(=O)c(S(=O)(=O)c4ccccc4)cc3c2)cc(OC)c1 | · | · | · | · | · | 0%
